# Assay results: PMC8384837, “Expanding the binding specificity for RNA recognition by a PUF domain”
# Assays:
# Test in all cases: yeast three-hybrid, YBZ-1, SC-Leu-His + 0.5 mM 3-AT, 4 days
# Conditions in all cases: tags: N-Gal4 AD-HA kept; label: inside an RPR1-promoter hybrid RNA with tandem MS2 sites; ssRNA
# PUM1 PUF domain R5-AAD = PUM1 PUF domain R5-AAD (Homo sapiens, UniProt Q14671 828-1176, C1007A;R1008A;Q1011D)
# Summary of the method: (§1)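 Each repeat of the Pumilio-1 PUF domain was randomized at its three base-contacting residues, and these libraries were co-expressed from a centromeric plasmid with matching RNA elements in strain YBZ-1. After four days on SC-Leu (input) or SC-Leu-His + 0.5 mM 3-AT (selection), the repeat regions were PCR-amplified and Illumina-sequenced. The interaction score compares variant frequency between input and selection as a log change, computed in log2 with a pseudocount of 1 for absent variants.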
# PUM1 PUF domain R8-RRV = PUM1 PUF domain R8-RRV (Homo sapiens, UniProt Q14671 828-1176, N1122R;Y1123R;Q1126V)
# Summary of the method: as §1
# PUM1 PUF domain R6-FWV = target: T1, PUM1 PUF domain R6-FWV (Homo sapiens, UniProt Q14671 828-1176, N1043F;Y1044W;Q1047V)
# T1 sequence: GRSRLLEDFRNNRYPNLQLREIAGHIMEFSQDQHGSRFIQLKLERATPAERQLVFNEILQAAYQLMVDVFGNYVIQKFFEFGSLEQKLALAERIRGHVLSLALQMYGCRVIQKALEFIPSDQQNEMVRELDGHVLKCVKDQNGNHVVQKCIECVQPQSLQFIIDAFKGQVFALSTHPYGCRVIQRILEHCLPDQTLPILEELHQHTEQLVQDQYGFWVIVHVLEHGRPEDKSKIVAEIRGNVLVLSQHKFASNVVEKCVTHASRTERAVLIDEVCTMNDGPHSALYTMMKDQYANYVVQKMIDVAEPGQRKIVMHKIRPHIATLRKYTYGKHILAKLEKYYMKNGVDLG
# Summary of the method: as §1
# PUM1 PUF domain R4-DWM = PUM1 PUF domain R4-DWM (Homo sapiens, UniProt Q14671 828-1176, N971D;H972W;Q975M)
# Summary of the method: as §1
# PUM1 PUF domain R3-DHL = PUM1 PUF domain R3-DHL (Homo sapiens, UniProt Q14671 828-1176, C935D;R936H;Q939L)
# Summary of the method: as §1
# PUM1 PUF domain R3-TYH = PUM1 PUF domain R3-TYH (Homo sapiens, UniProt Q14671 828-1176, C935T;R936Y;Q939H)
# Summary of the method: as §1
# PUM1 PUF domain R3-WYS = PUM1 PUF domain R3-WYS (Homo sapiens, UniProt Q14671 828-1176, C935W;R936Y;Q939S)
# Summary of the method: as §1
# PUM1 PUF domain R3-FIG = PUM1 PUF domain R3-FIG (Homo sapiens, UniProt Q14671 828-1176, C935F;R936I;Q939G)
# Summary of the method: as §1
# PUM1 PUF domain R5-ASR = PUM1 PUF domain R5-ASR (Homo sapiens, UniProt Q14671 828-1176, C1007A;R1008S;Q1011R)
# Summary of the method: as §1
# PUM1 PUF domain R5-WSR = PUM1 PUF domain R5-WSR (Homo sapiens, UniProt Q14671 828-1176, C1007W;R1008S;Q1011R)
# Summary of the method: as §1
sequence,measurement,setting,value
GGCUAGAACUAGUGGAUCCCCCGGCGCCCGGCGGCUCGAGCCCGGGUAAGUGUGAAUAGUCUGCAUGCCGCCGGGCGCCAUGCCUGCAGGUCGACUCUAGAAAACAUG,binding signal,PUM1 PUF domain R5-AAD,2.97 log2 enrichment (interaction score)
GGCUAGAACUAGUGGAUCCCCCGGCGCCCGGCGGCUCGAGCCCGGGUAAGCGUAAAUAGUCUGCAUGCCGCCGGGCGCCAUGCCUGCAGGUCGACUCUAGAAAACAUG,binding signal,PUM1 PUF domain R8-RRV,2.4 log2 enrichment (interaction score)
GGCUAGAACUAGUGGAUCCCCCGGCGCCCGGCGGCUCGAGCCCGGGUAAGUGUAAAUAGUCUGCAUGCCGCCGGGCGCCAUGCCUGCAGGUCGACUCUAGAAAACAUG,binding signal,PUM1 PUF domain R6-FWV,4.97 log2 enrichment (interaction score)
same,binding signal,PUM1 PUF domain R4-DWM,6.03 log2 enrichment (interaction score)
same,binding signal,PUM1 PUF domain R8-RRV,0.86 log2 enrichment (interaction score)
same,binding signal,PUM1 PUF domain R3-DHL,3.42 log2 enrichment (interaction score)
same,binding signal,PUM1 PUF domain R3-TYH,2.88 log2 enrichment (interaction score)
GGCUAGAACUAGUGGAUCCCCCGGCGCCCGGCGGCUCGAGCCCGGGUAAGUGUAAGUAGUCUGCAUGCCGCCGGGCGCCAUGCCUGCAGGUCGACUCUAGAAAACAUG,binding signal,PUM1 PUF domain R3-WYS,2.89 log2 enrichment (interaction score)
same,binding signal,PUM1 PUF domain R3-FIG,3.51 log2 enrichment (interaction score)
GGCUAGAACUAGUGGAUCCCCCGGCGCCCGGCGGCUCGAGCCCGGGUAAGUGUACAUAGUCUGCAUGCCGCCGGGCGCCAUGCCUGCAGGUCGACUCUAGAAAACAUG,binding signal,PUM1 PUF domain R4-DWM,4.24 log2 enrichment (interaction score)
GGCUAGAACUAGUGGAUCCCCCGGCGCCCGGCGGCUCGAGCCCGGGUAAGUGUCAAUAGUCUGCAUGCCGCCGGGCGCCAUGCCUGCAGGUCGACUCUAGAAAACAUG,binding signal,PUM1 PUF domain R5-ASR,5.07 log2 enrichment (interaction score)
same,binding signal,PUM1 PUF domain R5-WSR,5.87 log2 enrichment (interaction score)
GGCUAGAACUAGUGGAUCCCCCGGCGCCCGGCGGCUCGAGCCCGGGUAAGUGUUAAUAGUCUGCAUGCCGCCGGGCGCCAUGCCUGCAGGUCGACUCUAGAAAACAUG,binding signal,PUM1 PUF domain R5-ASR,1.28 log2 enrichment (interaction score)
